# A number with no mark means an inactive call. Records with an inconclusive call do not appear. A call without a number means that no potency is given here. The source made the active and inactive calls. Unless noted, calls follow the shape of the dose curve; as a rule, active = well fitted curve in the direction sought with a large enough effect in the repeat runs; inconclusive = weak or mixed curves; inactive = no such curve, though single readings can be large; an effect the other way counts as inactive or inconclusive.
# Assays:
# [1] = qHTS assay for small molecule agonists of the p53 signaling pathway (AID 651631; calls by dose curve; also: nearly all actives have a fitted effect of over 15% in size)
# Summary of the method: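 Beta-lactamase reporter activity under p53 response elements was quantified in HCT-116 cells by FRET fluorescence, following 16 h incubation with test compounds at 37 °C and 2 h substrate development at room temperature.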
# [2] = qHTS assay for small molecules that induce genotoxicity in human embryonic kidney cells expressing luciferase-tagged ATAD5 (AID 651632); also: nearly all actives have a fitted effect of over 15% in size; also: potency is read from the fitted curve at half-maximal effect
# Summary of the method: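 Genotoxicity read-out via ATAD5-luciferase: HEK293T cells, 16 hr compound incubation at 37C, Amplite detection.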
# [3] = qHTS assay for small molecules that induce genotoxicity in human embryonic kidney cells expressing luciferase-tagged ATAD5 - cell viability (AID 651634; calls by dose curve; also: nearly all actives have a fitted effect of over 25% in size)
# Summary of the method: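 Live-cell protease activity (CellTiter-Fluor, fluorescence) indicates viability. HEK293T cells with luciferase-tagged ATAD5; 15.5 hr compound treatment at 37C.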
# [4] = qHTS assay for small molecule disruptors of the mitochondrial membrane potential - cell viability (AID 720634; calls by dose curve;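 also: human HepG2 liver cancer cells; series mostly up to about 83 µM; nearly all actives have a fitted effect of over 20% in size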)
# Summary of the method: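 Human hepatoma HepG2 cells were treated for 1 hr with test chemicals, then given m-MPI dye and CellTiter-Glo. Cell viability reflects luminescence proportional to cellular ATP.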
# [5] = qHTS assay to test for compound auto fluorescence at 590 nm (red) in HepG2 cells (AID 720674)
# Summary of the method: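 We screened compounds on adherent HepG2 cells, incubating them for an hour at 37 C in 5% CO2 before reading emission at 590 nm under 540 nm excitation; values reflect equivalence to Rose Bengal sodium fluorescence.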
# [6] = qHTS assay to test for compound auto fluorescence at 535 nm (green) in HepG2 cells (AID 720675)
# [7] = qHTS assay to test for compound auto fluorescence at 460 nm (blue) in HEK293 cells (AID 720678)
# Summary of the method: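 Cells were seeded and left to adhere for 4-5 hr at 37C. Compounds were then pin-transferred. After an overnight incubation at 37C under 5% CO2, intrinsic fluorescence at 405/460 nm was measured and referenced to triamterene.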
# [8] = qHTS assay to test for compound auto fluorescence at 590 nm (red) in HEK293 cells (AID 720679)
# Summary of the method: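 Each well held 2,000 HEK293 cells in medium containing 10% dialyzed FBS. Following 4-5 hr attachment at 37C, 23 nL test compound or DMSO was added; plates sat overnight, and red fluorescence (540/590nm) was recorded.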
# [9] = qHTS assay to test for compound auto fluorescence at 535 nm (green) in HEK293 cells (AID 720680)
# [10] = qHTS assay to test for compound auto fluorescence at 460 nm (blue) in HEK293 cell free culture (AID 720681)
# Summary of the method: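 Blue fluorescence (Ex 405/Em 460 nm, triamterene-equivalent) was read immediately after pin transfer of compound or DMSO into medium (DMEM, 10% FBS) without cells.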
# [11] = qHTS assay to test for compound auto fluorescence at 535 nm (green) in HEK293 cell free culture (AID 720682)
# Summary of the method: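 Each library compound, or DMSO control, is added by pintool to medium alone, comprising DMEM and 10% FBS. Emission at 535 nm following 485 nm excitation is quantified against fluorescein.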
# [12] = qHTS assay to test for compound auto fluorescence at 590 nm (red) in HEK293 cell free culture (AID 720683)
# Summary of the method: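 Red-channel autofluorescence of compounds in culture medium (DMEM, 10% FBS), no cells, measured at 540/590 nm. Rose Bengal sodium is the reference fluorophore for equivalence.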
# [13] = qHTS assay to test for compound auto fluorescence at 590 nm (red) in HepG2 cell free culture (AID 720684)
# Summary of the method: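 Steps: dispense MEM/10% FBS medium, no cells; pin compound or DMSO vehicle; read red channel, Ex/Em 540/590 nm. Output given as Rose Bengal sodium equivalents.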
# [14] = qHTS assay to test for compound auto fluorescence at 460 nm (blue) in HepG2 cell free culture (AID 720685)
# Summary of the method: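 Compound (23 nL) or DMSO pinned into cell-free MEM with 10% FBS; blue fluorescence read at 405/460 nm excitation/emission, expressed as auto-fluorescence equivalency to triamterene.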
# [15] = qHTS assay to test for compound auto fluorescence at 535 nm (green) in HepG2 cell free culture (AID 720686)
# [16] = qHTS assay to test for compound auto fluorescence at 460 nm (blue) in HepG2 cells (AID 720687)
# Summary of the method: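 Blue-channel autofluorescence (Ex/Em 405/460 nm, triamterene-equivalent) was measured after 1 hr compound exposure at 37 C, 5% CO2. Cells were HepG2, plated overnight at 37 C in MEM plus 10% FBS.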
# [17] = qHTS assay for small molecule disruptors of the mitochondrial membrane potential (AID 720635); also: potency is read from the fitted curve at half-maximal effect
# Summary of the method: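 Mitochondrial membrane potential tracked with Mito-MPS dye, red aggregates (ex 540/em 590 nm) against green monomers (ex 490/em 535 nm). Compound treatment 1 hr at 37C, dye 30 min in HepG2.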
# [18] = biological target: Glucocorticoid receptor (Homo sapiens) (UniProt P04150); test: qHTS assay to identify small molecule agonists of the glucocorticoid receptor (GR) signaling pathway (AID 720691; active = well fitted activation curve with a large enough effect in the signal ratio in the repeat runs, not every such curve was filed as active; the % refers to the signal ratio)
# Sequence of Glucocorticoid receptor (Homo sapiens) (P04150 whole entry, looked up): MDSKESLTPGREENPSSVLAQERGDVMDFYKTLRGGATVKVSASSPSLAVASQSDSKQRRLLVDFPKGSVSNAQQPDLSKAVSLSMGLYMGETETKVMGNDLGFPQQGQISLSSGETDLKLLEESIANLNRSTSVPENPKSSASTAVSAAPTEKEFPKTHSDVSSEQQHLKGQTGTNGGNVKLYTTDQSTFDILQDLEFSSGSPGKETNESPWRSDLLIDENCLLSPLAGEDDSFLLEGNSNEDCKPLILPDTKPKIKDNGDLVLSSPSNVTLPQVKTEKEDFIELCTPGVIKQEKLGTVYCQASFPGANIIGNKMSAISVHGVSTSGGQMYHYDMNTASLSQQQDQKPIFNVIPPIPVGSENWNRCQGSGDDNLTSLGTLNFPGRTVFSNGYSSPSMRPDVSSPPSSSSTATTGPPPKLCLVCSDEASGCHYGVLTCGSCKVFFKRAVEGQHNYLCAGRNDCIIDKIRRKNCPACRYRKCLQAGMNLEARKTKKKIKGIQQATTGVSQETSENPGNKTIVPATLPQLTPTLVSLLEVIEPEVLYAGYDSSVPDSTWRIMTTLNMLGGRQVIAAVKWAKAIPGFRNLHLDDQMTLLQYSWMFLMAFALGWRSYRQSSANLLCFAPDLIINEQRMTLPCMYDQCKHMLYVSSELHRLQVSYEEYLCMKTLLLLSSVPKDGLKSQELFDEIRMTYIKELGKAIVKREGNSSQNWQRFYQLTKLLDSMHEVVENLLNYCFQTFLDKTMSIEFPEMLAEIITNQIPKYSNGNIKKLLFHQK
# Summary of the method: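 Beta-lactamase reporter activity, read as fluorescence intensity, was measured in GR-bla HeLa cells exposed to compounds for 18 h at 37 C and then loaded with LiveBLAzer B/G FRET substrate for 2 h at room temperature.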
# [19] = biological target: Glucocorticoid receptor (Homo sapiens) (UniProt P04150); test: qHTS assay to identify small molecule antagonists of the glucocorticoid receptor (GR) signaling pathway (AID 720692; active = well fitted inhibition curve with a large enough effect in the signal ratio in the repeat runs, not every such curve was filed as active; the % refers to the signal ratio)
# Summary of the method: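 Fluorescence from cleaved LiveBLAzer B/G FRET substrate reports GRE-driven beta-lactamase in HeLa cells; compounds are tested against 5 nM dexamethasone (final) over 18 h at 37 C, substrate incubation 2 h at room temperature.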
smiles,measurement,setting,value
OCC(O)c1ccccc1 (stereo unspecified),Potency,[1],inactive
same,Potency,[2],inactive
same,Potency,[3],inactive
same,Potency,[4],inactive
same,outcome,[5],inactive
same,outcome,[6],inactive
same,Potency,[7],inactive
same,outcome,[8],inactive
same,outcome,[9],inactive
same,Potency,[10],inactive
same,outcome,[11],inactive
same,outcome,[12],inactive
same,outcome,[13],inactive
same,outcome,[14],inactive
same,outcome,[15],inactive
same,outcome,[16],inactive
O=Cc1ccc([N+](=O)[O-])cc1,Potency,[1],inactive
same,Potency,[2],inactive
same,Potency,[3],inactive
same,Potency,[4],inactive
same,Potency,[17],inactive
same,outcome,[5],inactive
same,outcome,[6],inactive
same,outcome,[8],inactive
same,outcome,[9],inactive
same,Potency,[10],inactive
same,outcome,[11],inactive
same,outcome,[12],inactive
same,outcome,[13],inactive
same,outcome,[14],inactive
same,outcome,[15],inactive
same,outcome,[16],inactive
same,Potency,[18],inactive
CCCCCCCCCCCCN1CCOCC1,Potency,[1],inactive
same,Potency,[2],inactive
same,outcome,[5],inactive
same,outcome,[6],inactive
same,outcome,[8],inactive
same,outcome,[9],inactive
same,Potency,[10],inactive
same,outcome,[11],inactive
same,outcome,[12],inactive
same,outcome,[13],inactive
same,outcome,[14],inactive
same,outcome,[15],inactive
same,outcome,[16],inactive
same,Potency,[18],inactive
same,Potency,[19],inactive
Clc1ccccc1-c1nc(-c2ccncc2)no1,Potency,[1],inactive
same,Potency,[2],6.68 µM (active)
same,Potency,[3],inactive
same,Potency,[4],inactive
same,Potency,[17],inactive
same,outcome,[6],inactive
same,outcome,[8],inactive
same,outcome,[9],inactive
same,Potency,[10],inactive
same,outcome,[11],inactive
same,outcome,[12],inactive
same,outcome,[13],inactive
same,outcome,[15],inactive
same,outcome,[16],inactive
same,Potency,[18],inactive
CCCCCCCCCCCCCCCCCCCl,activation,[1],-2.7% [at 8.3 µM]
same,activation,[2],2.16% [at 8.08 µM]
same,"activity, negative = cytotoxicity",[3],-17.2% [at 8.08 µM]
same,"activity change, negative = cytotoxicity",[4],-4.97% [at 8.08 µM]
same,"ratio activity, negative = MMP loss",[17],-5.25% [at 8.08 µM]
same,"fluorescence, % of fluorescein control",[6],0.0105% [at 3.72 µM]
same,"fluorescence, % of triamterene",[7],0.0349% [at 3.72 µM]
same,"fluorescence, % of fluorescent control",[8],-0.145% [at 3.72 µM]
same,"fluorescence, % of fluorescein",[9],-0.0209% [at 3.72 µM]
same,"fluorescence, % of fluorescent control",[10],-0.0234% [at 3.72 µM]
same,activity change,[11],0.0076% [at 3.72 µM]
same,"fluorescence, % of fluorescent control",[12],0.0246% [at 3.72 µM]
same,"fluorescence, % of Rose Bengal",[13],-0.217% [at 3.72 µM]
same,"fluorescence, % of fluorescein control",[15],0.0829% [at 3.72 µM]
O=C(Nc1ccc2c(c1)Cc1ccccc1-2)C(F)(F)F,Potency,[1],inactive
same,Potency,[2],inactive
same,Potency,[3],inactive
same,Potency,[17],17.2 µM (active)
same,outcome,[6],inactive
same,outcome,[8],inactive
same,outcome,[9],inactive
same,Potency,[10],inactive
same,outcome,[11],inactive
same,outcome,[12],inactive
same,outcome,[13],inactive
same,outcome,[14],inactive
same,outcome,[15],inactive
same,Potency,[19],inactive
C[C@H](CN1CCCC1)C(=O)c1ccc(C(F)(F)F)cc1,Potency,[1],inactive
same,Potency,[2],inactive
same,Potency,[3],inactive
same,Potency,[4],inactive
same,Potency,[17],inactive
same,outcome,[5],inactive
same,outcome,[6],inactive
same,Potency,[7],inactive
same,outcome,[8],inactive
same,outcome,[9],inactive
same,Potency,[10],inactive
same,outcome,[11],inactive
same,outcome,[12],inactive
same,outcome,[13],inactive
same,outcome,[14],inactive
same,outcome,[15],inactive
same,outcome,[16],inactive
CCC(=O)O[C@@H]1C[C@H]2CC[C@]1(C)C2(C)C,Potency,[1],inactive
same,Potency,[2],inactive
same,Potency,[3],inactive
same,Potency,[4],inactive
same,Potency,[17],inactive
same,outcome,[5],inactive
same,outcome,[6],inactive
same,Potency,[7],inactive
same,outcome,[8],inactive
same,outcome,[9],inactive
same,Potency,[10],inactive
same,outcome,[11],inactive
same,outcome,[12],inactive
same,outcome,[13],inactive
same,outcome,[15],inactive
same,outcome,[16],inactive
same,Potency,[18],inactive
same,Potency,[19],inactive

# Source: PubChem BioAssay (Tox21)
